This is an account of results in PubChem BioAssay (NCATS).

Results filed as inconclusive are left out. Activity calls are given as the source filed them. The call rests on the fitted dose curve; in most records, active means well fitted curve in the direction sought with a large enough effect; inconclusive means small, poorly fitted or top-dose-only effect, or another doubt; inactive means no such curve, though single readings can be large; an effect the other way counts as inactive or inconclusive.

The target of assay [1] is Alpha-galactosidase (Coffea arabica) (UniProt Q42656). The assay is described as follows: Counterscreen for Glucocerebrosidase Inhibitors: qHTS Assay for Coffee Bean alpha-Galactosidase at pH 4.5 (AID 957). Further: series mostly up to about 77 µM. In a few lines:
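Quantitative HTS of compounds (0.7 nM to 77 uM) against coffee bean alpha-galactosidase at pH 4.5, measuring 4-methylumbelliferone fluorescence released from 80 uM substrate.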
On the technique in general: Counterscreens check selectivity or assay interference.

Assay [2] has the same target. Description: Counterscreen for Glucocerebrosidase Inhibitors: qHTS Assay for Coffee Bean alpha-Galactosidase at pH 5.9 (AID 998). In a few lines: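 Enzyme 2 nM + cpd (0.7 nM–77 uM titration) + 4-MU-alpha-Gal 80 uM, pH 5.9 citrate/Tween-20, RT 20 min, NaOH/glycine stop pH 10, fluor 365/440. Normalized to no-enzyme and full-activity controls; Hill-fit AC50.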
The nature of assay [3]: MultiTox-Fluor Cytotoxicity Assay - LYMP1-002 - Dead Cells (AID 960). Further: potency means the concentration at half of the fitted maximal effect; nearly all actives have a fitted effect of over 60% in size. In a few lines: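 Concentration-dependent increases in membrane-leaked protease activity are quantified in LYMP1-002 cells after 16 hr treatment; values are normalized against DMSO and tetraoctylammonium bromide (15 uM) controls and AC50 derived by Hill modeling.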

Alpha-galactosidase (Coffea arabica), sequence (Q42656 whole entry, looked up): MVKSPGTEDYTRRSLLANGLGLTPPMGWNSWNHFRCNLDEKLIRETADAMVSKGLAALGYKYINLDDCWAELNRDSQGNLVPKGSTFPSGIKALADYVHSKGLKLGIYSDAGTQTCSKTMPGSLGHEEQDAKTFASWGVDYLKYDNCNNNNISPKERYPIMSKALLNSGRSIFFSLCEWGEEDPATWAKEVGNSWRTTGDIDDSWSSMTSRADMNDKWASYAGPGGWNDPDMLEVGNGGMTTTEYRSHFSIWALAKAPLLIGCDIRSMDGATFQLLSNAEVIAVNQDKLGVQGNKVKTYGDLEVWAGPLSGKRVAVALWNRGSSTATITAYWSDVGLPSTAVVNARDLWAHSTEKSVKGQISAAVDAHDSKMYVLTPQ

Take `CN(C)CC[C@@H](c1ccccc1)c1ccccn1`: the result in assay [1] and in assay [2] was inactive.
`NCC[C@H]1CCC[C@H](CCN)N1`: the compound was classed as inactive in assay [1] and in assay [2].
As for `CCCCCCCCCCCCCCCCCCOC[C@@H](COP(=O)([O-])OCC[N+](C)(C)C)OC`, the outcome in assay [1] and in assay [2] was inactive.
With `COc1ccc([C@H]2Sc3ccccc3N(CCN(C)C)C(=O)[C@H]2OC(C)=O)cc1`, the compound was called inactive in assay [1] and in assay [2].
On to `CC(=O)[C@@]1(O)CC[C@@H]2[C@@H]3CCC4=CC(=O)CC[C@@]4(C)[C@H]3CC[C@]21C`, for which the outcome in assay [1] and in assay [2] was inactive.
In the case of `COc1ccc(NC(=O)/C=C\c2ccc(Cl)cc2)cc1`, the compound was called inactive in assay [1] and in assay [2].
As to `C=C(C)[C@@H]1CC=C(C(=O)O)CC1`, the outcome in assay [1] and in assay [2] was inactive.
Consider `O=[N+]([O-])c1ccc(CSc2ncnc3c2ncn3[C@@H]2O[C@@H](CO)[C@@H](O)[C@H]2O)cc1`, for which the outcome in assay [1] and in assay [2] was inactive.
Regarding `C=CCN1CCc2c(cc(O)c(O)c2Br)[C@H](c2ccccc2)C1`, the compound was called inactive in assay [1] and in assay [2].
Turning to `CCCCOc1cc(C[C@@H]2CNC(=O)N2)ccc1OC`, the outcome in assay [1] and in assay [2] was inactive.
Consider `CN(C)CCO[C@](C)(c1ccccc1)c1ccccn1`, for which the compound was called inactive in assay [1] and in assay [2].
In the case of `CNC(=O)[C@@H]1O[C@@H](n2cnc3c(N)ncnc32)[C@@H](O)[C@H]1O`, the call in assay [1] and in assay [2] was inactive.
In the case of `O=C(O)CNC(=O)[C@@H](CS)Cc1ccccc1`, the result in assay [1] and in assay [2] was inactive.
In the case of `O=C1c2c(O)cc(O)cc2O[C@@H](c2ccc(O)c(O)c2)[C@H]1O`, the call in assay [1] and in assay [2] was inactive.
Consider `CC(C)(C)c1onc(OCP(=O)(O)O)c1C[C@@H](N)C(=O)O`, for which the outcome in assay [1] and in assay [2] was inactive.
`CCOC(=O)C1=C(C)NC(C)=C(C(=O)OC)[C@H]1c1cccc(Cl)c1Cl`: the call in assay [1] and in assay [2] was inactive.
`O=C(O)[C@H]1CN(CCCP(=O)(O)O)CCN1`: the outcome in assay [1] and in assay [2] was inactive.
On to `Cc1ccccc1/C=C\C1=NCCN1`, for which the compound was classed as inactive in assay [1] and in assay [2].
With `COc1cccc(OC)c1OCCNC[C@@H]1COc2ccccc2O1`, the compound was classed as inactive in assay [1] and in assay [2].
In the case of `COc1ccc(CCNC[C@H](O)c2ccc(O)cc2)cc1OC`, the compound was classed as inactive in assay [1] and in assay [2].
With `CC(C)C[C@H](NC(=O)[C@@H]1O[C@H]1C(=O)O)C(=O)NCCCCN=C(N)N`, the result in assay [1] and in assay [2] was inactive.
On to `CC(=O)OCC1=C(C(=O)O)N2C(=O)[C@@H](NC(=O)CSc3ccncc3)[C@@H]2SC1`, for which the compound was classed as inactive in assay [1] and in assay [2].
On to `COc1cc([C@H](O)C(=O)O)ccc1O`, for which the result in assay [1] and in assay [2] was inactive.
Regarding `CC[C@H](C)C(=O)O[C@H]1CCC=C2C=C[C@H](C)[C@H](CC[C@@H]3C[C@H](O)CC(=O)O3)[C@H]21`, the result in assay [1] and in assay [2] was inactive.
With `N=C1Sc2ccccc2C2=NCCCN12`, the call in assay [1] and in assay [2] was inactive.
`Cc1ccccc1N1CCN(S(=O)(=O)C[C@@]23CC[C@H](C[C@H]2NC(=O)[C@@H](N)CCS(C)(=O)=O)C3(C)C)CC1`: the compound was classed as inactive in assay [1] and in assay [2].
As to `CN1C(=O)CC[C@@H]1c1cccnc1`, the call in assay [1] and in assay [2] was inactive.
For the compound `O=C1[C@@H]2C=CC=CC2=NC(=S)N1CCN1CCC(=C(c2ccc(F)cc2)c2ccc(F)cc2)CC1`, the compound was classed as inactive in assay [1] and in assay [2].
Turning to `CN(C)C/C=C(\c1ccc(Br)cc1)c1cccnc1`, the call in assay [1] and in assay [2] was inactive.
With `C[C@@](N)(Cc1ccc(O)c(O)c1)C(=O)O`, the outcome in assay [1] and in assay [2] was inactive.
Turning to `C[C@@H](Cc1ccccc1)Nc1ncnc2c1ncn2[C@@H]1O[C@@H](CO)[C@H](O)[C@@H]1O`, the compound was classed as inactive in assay [1] and in assay [2].
With `CC[C@H](C)[C@@H]1O[C@]2(CC[C@@H]1C)C[C@H]1C[C@H](CC=C(C)[C@@H](O[C@H]3C[C@H](OC)[C@H](O[C@H]4C[C@H](OC)[C@H](O)[C@H](C)O4)[C@H](C)O3)[C@@H](C)C=CC=C3CO[C@@H]4[C@@H](O)C(C)=C[C@H](C(=O)O1)[C@@]34O)O2`, the result in assay [1] and in assay [2] was inactive.
For `CN1CCc2cc(Cl)c(O)cc2[C@H](c2ccccc2)C1`, the result in assay [1] and in assay [2] was inactive.
Turning to `Nc1ccc(CCNc2ncnc3c2ncn3[C@@H]2O[C@@H](CO)[C@H](O)[C@@H]2O)cc1`, the call in assay [1] and in assay [2] was inactive.
For the compound `CN(C)C(=O)/N=N\C(=O)N(C)C`, the compound was classed as inactive in assay [1] and in assay [2].
In the case of `COc1cccc(OC)c1OCCNC[C@@H]1CSc2ccccc2O1`, the compound was classed as inactive in assay [1] and in assay [2].
Regarding `CCNC(=O)[C@@H]1O[C@@H](n2cnc3c(N)nc(NCCc4ccc(CCC(=O)O)cc4)nc32)[C@H](O)[C@@H]1O`, the call in assay [1] and in assay [2] was inactive.
As for `CCN(Cc1ccncc1)C(=O)[C@@H](CO)c1ccccc1`, the compound was classed as inactive in assay [1] and in assay [2].
As to `CCCN(CCC)C(=O)[C@@H](CCC(=O)O)NC(=O)c1ccccc1`, the compound was called inactive in assay [1] and in assay [2].
On to `C[C@@H](C[N+](C)(C)C)OC(N)=O`, for which the call in assay [1] and in assay [2] was inactive.
For `FC(F)(F)c1cc(CO[C@@H]2CCCN[C@H]2c2ccccc2)cc(C(F)(F)F)c1`, the compound was called inactive in assay [1] and in assay [2].
Take `Nc1ncnc2c1ncn2[C@@H]1O[C@@H](CO)[C@H](O)[C@@H]1O`: the call in assay [1] and in assay [2] was inactive.
For the compound `CCN(CC)CC#CCOC(=O)[C@@](O)(c1ccccc1)C1CCCCC1`, the call in assay [1] and in assay [2] was inactive.
As to `CO[C@]1(NC(=O)CSCC#N)C(=O)N2C(C(=O)O)=C(CSc3nnnn3C)CS[C@H]21`, the compound was called inactive in assay [1] and in assay [2].
In the case of `NC(=O)c1cc[n+](CC2=C(C(=O)O)N3C(=O)[C@@H](NC(=O)[C@H](c4ccccc4)S(=O)(=O)[O-])[C@@H]3SC2)cc1`, the result in assay [1] and in assay [2] was inactive.
On to `CC[C@]1(O)C[C@H]2CN(CCc3c([nH]c4ccccc34)[C@](C(=O)OC)(c3cc4c(cc3OC)N(C)[C@@H]3[C@](O)(C(=O)OC)[C@H](OC(C)=O)[C@]5(CC)C=CCN6CC[C@]43[C@@H]65)C2)C1`, for which the compound was called inactive in assay [1] and in assay [2].
Regarding `COc1cc(=O)n(C)c2c(OC[C@@H](O)C(C)(C)O)cccc12`, the outcome in assay [1] and in assay [2] was inactive.
In the case of `CN1[C@@H]2CC(OC(=O)[C@@H](CO)c3ccccc3)C[C@H]1[C@H]1O[C@H]12` (some centres undefined), the result in assay [1] and in assay [2] was inactive.
With `C=C1C(=O)O[C@@H]2[C@@H]1CC/C(C)=C\CC[C@@]1(C)O[C@H]21`, the result in assay [1] and in assay [2] was inactive.
For `CC(C)(C)[C@@]1(O)CCN2C[C@@H]3c4ccccc4CCc4cccc(c43)[C@@H]2C1`, the compound was classed as inactive in assay [1] and in assay [2].
For `CCCCCCCCCCCCCCCCCCNC(=O)OC[C@@H](COP(=O)([O-])OCC[n+]1ccsc1)OC`, the compound was called inactive in assay [1] and in assay [2].
Turning to `CN1CCc2c(cc(O)c(O)c2Cl)[C@H](c2cccc(Cl)c2)C1`, the result in assay [1] and in assay [2] was inactive.
As to `COc1cc2nc(N3CC=[N+](C(=O)c4ccco4)CC3)nc(N)c2cc1OC`, the call in assay [1] and in assay [2] was inactive.
In the case of `N[C@H](CCCC(=O)O)C(=O)O`, the call in assay [1] and in assay [2] was inactive.
As to `C/C=C1\C(=O)C[C@@H]2[C@@H]3CCC4=CC(=O)CC[C@@]4(C)[C@H]3CC[C@@]12C`, the result in assay [1] and in assay [2] was inactive.
For `NCCCCNS(=O)(=O)c1cccc2c(Cl)cccc12`, the compound was called inactive in assay [1] and in assay [2].
Take `Fc1ccc(C(c2ccc(F)cc2)N2CCN(C/C=C\c3ccccc3)CC2)cc1`: the result in assay [1] and in assay [2] was inactive.
With `COc1ccccc1N1CCN(C[C@@H](O)COc2cccc3ccccc23)CC1`, the result in assay [1] and in assay [2] was inactive.
Consider `OC[C@@H]1O[C@H](O)[C@@H](Cl)[C@H](O)[C@@H]1O`, for which the outcome in assay [1] and in assay [2] was inactive.
With `CC(N)=NCCCC[C@H](N)C(=O)O`, the compound was called inactive in assay [1] and in assay [2].
With `CN1CCc2cccc3c2[C@@H]1Cc1ccc(O)c(O)c1-3`, the outcome in assay [1] and in assay [2] was inactive.
As for `CO/N=C(\C(=O)N[C@@H]1C(=O)N2C(C(=O)O)=C(COC(C)=O)CS[C@@H]12)c1csc(N)n1`, the compound was classed as inactive in assay [1] and in assay [2].
Consider `OCCN1CCN(CC/C=C2\c3ccccc3Sc3ccc(C(F)(F)F)cc32)CC1`, for which the outcome in assay [1] and in assay [2] was inactive.
In the case of `COc1cc([C@@H](O)CO)ccc1OS(=O)(=O)O`, the call in assay [1] and in assay [2] was inactive.
Regarding `O=c1n(CC2CO2)c(=O)n(CC2CO2)c(=O)n1CC1CO1` (centres undefined), the Potency in assay [3] was 31.6 µM (active).
